Screening data: PubChem, Broad Institute
p53 mut binder – binders of human mutant p53; small molecule microarray binding, anti-GST fluorescence; 17,000 tested, 0.4% active; AID 624136; calls only;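 active means compounds whose four printed spots each glow above background more than chance allows, each with a p-value under 7%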
STAT3 SMM – STAT3 (human) binding; Small molecule microarray, His-STAT3 binding, anti-His fluorescence; 17,000 tested, 0.2% active; calls only; AID 624138;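 active means compounds whose four printed spots each show fluorescence over background unusually high for their array block, chance value under 7%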
Target sequence (P40763 whole entry, looked up): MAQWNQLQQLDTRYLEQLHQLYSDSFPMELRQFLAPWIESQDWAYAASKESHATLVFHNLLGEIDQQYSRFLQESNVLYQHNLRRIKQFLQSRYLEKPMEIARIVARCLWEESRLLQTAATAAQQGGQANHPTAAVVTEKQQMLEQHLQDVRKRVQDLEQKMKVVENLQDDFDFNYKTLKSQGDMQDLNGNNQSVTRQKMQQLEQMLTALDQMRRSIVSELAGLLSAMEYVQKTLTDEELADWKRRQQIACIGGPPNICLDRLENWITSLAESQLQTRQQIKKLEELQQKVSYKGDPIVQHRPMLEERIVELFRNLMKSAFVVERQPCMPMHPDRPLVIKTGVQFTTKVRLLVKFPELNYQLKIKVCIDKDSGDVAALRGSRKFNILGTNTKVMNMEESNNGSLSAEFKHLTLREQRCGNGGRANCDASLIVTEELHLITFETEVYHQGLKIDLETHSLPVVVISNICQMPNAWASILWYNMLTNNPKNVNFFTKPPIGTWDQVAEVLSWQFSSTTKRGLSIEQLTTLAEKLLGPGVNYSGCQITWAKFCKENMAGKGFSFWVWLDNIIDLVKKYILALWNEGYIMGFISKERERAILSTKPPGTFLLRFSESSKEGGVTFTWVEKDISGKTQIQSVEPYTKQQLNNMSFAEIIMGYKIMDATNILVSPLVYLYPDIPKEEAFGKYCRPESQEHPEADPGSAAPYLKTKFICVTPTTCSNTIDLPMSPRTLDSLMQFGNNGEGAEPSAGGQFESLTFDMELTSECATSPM
c-Myc SMM – c-Myc (human) binding | P01106 | small molecule microarray, His-c-Myc binding, anti-His fluorescence | calls only | 17,000 tested, 1.5% active | AID 624141;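 active means spot fluorescence over background with P-value below 7% in all four replicate spots, showing protein binding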;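 further: score is binary with 100 for all four spots passing and 0 otherwise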
mut p53 react – restores mutant p53 pathway signaling in SW480 cells; 28,000 tested, 1.5% active; SW480 PUMA-promoter luciferase, p53 mutant reactivation; activation, % at 9.98 µM; AID 624151; in the data active means activation above about 52%
NFkB binder – binders of human NF-kappa-B p105. P19838. Small molecule microarray, anti-His fluorescence binding. calls only. 17,000 tested, 1.3% active;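 active means spot fluorescence over background significantly raised, with a chance value under 7% in all four replicate spots of the compound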;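 further: probe protein is his-tagged human p50 processed subunit at 1 µg/ml; raw spot fluorescence signals with no normalization applied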
* marks the source's active call; other numbers are inactive results; i = inactive; x = no result given; + = active, no number. The list is not random: actives were taken first. Their share in the collection is about 2.6%.

SMILES | p53 mut binder | STAT3 SMM | c-Myc SMM | mut p53 react | NFkB binder
COc1nnc(-c2ccc(N3CCOCC3)c(NC(=O)COc3ccc(C)cc3)c2)c2ccccc12 | i | i | i | -5 | i
CC(Oc1ccc(Cl)cc1Cl)C(=O)Nc1cccc(-c2nc3ccccc3o2)c1 (stereo not drawn) | x | x | x | 9 | x
C[C@@H]1CN([C@@H](C)CO)C(=O)c2cc(NS(=O)(=O)c3ccccc3)ccc2O[C@@H](C)CCCCO[C@@H]1CN(C)C(=O)C1CCCCC1 | i | + | i | -6 | i
Cc1c(Cl)cccc1NC(=S)N1CCCN(c2nc3ccc(Cl)cc3s2)CC1 | x | x | x | 3 | x
Cc1ccc(-c2nnc(SCc3ccccc3C#N)n2-c2ccccc2)cc1Cl | x | x | x | 84* | x
Cc1ccc2oc(-c3ccc(NC(=O)Cn4c(=O)oc5ccccc54)cc3)nc2c1 | i | i | i | 60* | i
COc1ccc(CC(=O)Nc2cccc(-c3nnc(-c4ccc(C)cc4)o3)c2)cc1OC | i | i | i | 5 | i
COc1ccc(C(=O)NCC(=O)Nc2cccc(C(F)(F)F)c2)cc1 | i | i | i | -8 | i
COc1ccc(Cl)cc1NC(=S)NCCCN1CCCC1=O | i | i | + | 2 | i
O=C(COc1ccc(Br)cc1)Nc1ccc2oc(-c3ccc(F)cc3)nc2c1 | x | x | x | 69* | x
C[C@H](CO)N1C[C@H](C)[C@H](CN(C)S(C)(=O)=O)Oc2c(NC(=O)Nc3ccc4c(c3)OCO4)cccc2C1=O | x | x | x | 7 | x
COc1ccccc1-c1cc(=O)c2ccccc2o1 | i | i | i | 138* | i
C[C@H](CO)N1C[C@H](C)[C@@H](CN(C)C)OCCCC[C@H](C)Oc2ccc(NC(=O)Nc3cccc4ccccc34)cc2C1=O | + | i | i | -20 | i
CCOC(=O)c1cccc(NC(=O)COc2ccc(Br)cc2)c1 | x | x | x | 2 | x
C[C@H](CO)N1C[C@H](C)[C@H](CN(C)C)OCCCC[C@H](C)Oc2ccc(NC(=O)Nc3cccc4ccccc34)cc2C1=O | i | i | i | 3 | i
COc1ccc(S(=O)(=O)N(C)C[C@H]2Oc3ccc(NC(=O)Nc4ccc(C(F)(F)F)cc4)cc3CC(=O)N([C@H](C)CO)C[C@H]2C)cc1 | i | i | + | -12 | i
CCc1ccc(OCC(=O)Nc2cc(OC)ccc2OC)c(Br)c1 | x | x | x | 58* | x
CC(=O)Nc1ccccc1NC(=O)COc1ccc2ccccc2c1Br | i | i | i | -10 | i
CC(=O)NC(C(=O)O[C@H]1CCC(C)(C)[C@@H]2CC=C3C(=O)OCC3(O)[C@@]12C)C(C)C (stereo partly drawn) | i | i | i | -16 | i
COC(=O)c1ccccc1NC(=O)c1ccc(COc2ccccc2)o1 | i | i | i | 103* | i
CCCN(C)C[C@H]1OCCCC[C@@H](C)Oc2ccc(NS(=O)(=O)c3ccc(OC)cc3)cc2C(=O)N([C@H](C)CO)C[C@H]1C | + | i | i | -11 | i
CCCN(C)C[C@@H]1OCCCC[C@@H](C)Oc2ccc(NC(=O)Nc3ccc(F)cc3)cc2C(=O)N([C@H](C)CO)C[C@H]1C | i | i | i | x | +
C[C@H](CO)N1C[C@H](C)[C@H](CN(C)Cc2ccccc2)OCCCC[C@H](C)Oc2ccc(NS(=O)(=O)c3ccccc3)cc2C1=O | + | i | i | 1 | i
CN(CC(=O)O)S(=O)(=O)c1cc(Cl)ccc1Cl | i | i | + | 4 | +
CC1OC(OCC2OC(OCC3(C)C(O)CCC4(C)C3CCC3(C)C4CCC4C5=CC(C)(C)CCC5(C(=O)O)CCC43C)C(O)C(O)C2O)C(O)C(O)C1O (stereo not drawn) | i | i | + | 2 | +
SMILES | p53 mut binder | STAT3 SMM | c-Myc SMM | mut p53 react | NFkB binder
CNC[C@H]1Oc2ccc(NS(=O)(=O)c3cn(C)cn3)cc2CC(=O)N([C@H](C)CO)C[C@@H]1C | i | i | i | -4 | i
COc1cc(CO)ccc1OCC(=O)Nc1ccc(C)cc1 | x | x | x | 47 | x
C[C@H](CO)N1C[C@H](C)[C@H](CN(C)C(=O)Nc2ccc(C(F)(F)F)cc2)OCCCC[C@H](C)Oc2ccc(NC(=O)Nc3ccc(F)cc3)cc2C1=O | i | i | i | x | +
CSCC(NS(=O)(=O)c1ccc(Br)cc1)C(=O)O (stereo not drawn) | i | i | + | -12 | +
CCc1ccc(S(=O)(=O)NCC(=O)O)cc1 | i | i | + | -8 | +
CCC1C/C(=C\c2sccc2C)C(=O)/C(=C/c2sccc2C)C1 (stereo not drawn) | x | x | x | -4 | x
C=CCOC(=O)[C@H]1[C@@H]2C(=O)O[C@@H](c3ccccc3)[C@@H](c3ccccc3)N2[C@@H](c2ccc(OCCOC(=O)[C@H]3C[C@H]4C(=O)N5CCC[C@H]5C(=O)N4[C@H]3c3ccc(O)cc3)cc2)[C@]12C(=O)Nc1ccccc12 | i | i | i | x | +
Cc1ccc(C)c(OCC(=O)Nc2cccc(-c3nnc(-c4ccco4)o3)c2)c1 | x | x | x | 102* | x
CC(=O)c1cccc(NC(=O)Cc2ccccc2[N+](=O)[O-])c1 | x | x | x | 13 | x
COc1cccc(NC(=O)CSc2nnc(-c3ccccc3O)n2-c2ccccc2)c1 | i | i | i | 0 | i
COc1ccccc1N(CC(=O)N1CCN(C)CC1)S(C)(=O)=O | x | x | x | 0 | x
C[C@H](CO)N1C[C@H](C)[C@@H](CN(C)S(=O)(=O)c2ccc(F)cc2)OCCCC[C@H](C)Oc2ccc(NC(=O)Nc3ccc(F)cc3)cc2C1=O | i | i | i | x | i
